# Assay results as given in PubChem BioAssay AID588727 (Southern Research Specialized Biocontainment Screening …, 2011).
# Screen size: about 350,000 compounds; about 450 (0.13%) were called active. How the calls were made is not given here. The list is a sample of the results. Entries with a potency or affinity are not part of this list. Where a SMILES comes first, the peptide text is derived from it. The star is where a group is joined. CH2Cl = ClC*
# Assay: inhibitors of VEEV TC-83 cytopathic effect, confirmation, Vero cells (AID 588727)
# Details: VEEV TC-83 cytopathic effect inhibition, at 20 µM
# [1] = stronger effect = higher value unless noted
# [2] = measured here: 10K pilot screen inhibition, stronger effect = higher value
smiles,measurement,setting,value
CCOC(=O)N1CCN(C(=O)CCNS(=O)(=O)c2ccccc2)CC1,inhibition,[1],1.37% (inactive)
CCOC(=O)c1[nH]c(COC(=O)c2ccccc2NC(=O)c2ccco2)c(C(=O)OCC)c1C,inhibition,stronger effect = higher value,1.08% (inactive)
same,inhibition,[2],3.34%
CCCCN(C(=O)CSc1nc(CCC)cc(=O)[nH]1)c1c(N)n(Cc2ccccc2)c(=O)[nH]c1=O,inhibition,[1],0.91% (inactive)
O=c1oc(C2(O)CCCCC2)cc2ccccc12,inhibition,[1],0.11% (inactive)
O=c1oc(C2(O)CCCCC2)cc2ccc(Br)cc12,inhibition,stronger effect = higher value,0.16% (inactive)
same,inhibition,[2],1.56%
COc1ccc(OC)c(NC(=O)c2ccc3c(c2)OCO3)c1,inhibition,[1],inactive
CCCc1nc2c(s1)CCc1onc(-c3cccc([N+](=O)[O-])c3)c1-2,inhibition,[1],0.11% (inactive)
CN1CCN(c2ccc(NC(=O)c3ccc(-c4ccc(Cl)cc4)o3)cc2)CC1,inhibition,[1],10.7% (inactive)
CN1CCN(c2ccc(NC(=O)c3ccc(-c4ccc(Br)cc4)o3)cc2)CC1,inhibition,[1],9.39% (inactive)
O=C(CN(C(=O)c1csnn1)c1cccc(C(F)(F)F)c1)NCCc1ccccc1,inhibition,[1],inactive
O=[N+]([O-])c1ccc(-[n+]2c(-c3ccccc3)cc(-c3ccccc3)cc2-c2ccccc2)cc1,inhibition,[1],2.23% (inactive)
O=[N+]([O-])c1cccc(C2=NC(c3ccccc3)CO2)c1 (configuration not stated),inhibition,[1],0.23% (inactive)
O=C1CCC(C(=O)N2CCN(c3ccc(F)cc3)CC2)CN1CC1CCCCC1 (configuration not stated),inhibition,[1],0.83% (inactive)
Cc1onc(-c2ccccc2)c1C(=O)NNC(=S)NC(=O)c1ccc(Br)cc1,inhibition,[1],3.29% (inactive)
Cc1onc(-c2ccccc2)c1C(=O)NC(=S)NNC(=O)c1ccc(O)cc1O,inhibition,[1],12.2% (inactive)
Nc1nnnn1/N=C/C(Br)=C/c1ccccc1,inhibition,[1],12.1% (inactive)
BrC(=C\c1ccccc1)/C=N/n1cnnc1,inhibition,[1],5.75% (inactive)
Cc1ccc(-c2cc(C(F)F)n3ncc(C(=O)N4CCN(c5ccccn5)CC4)c3n2)cc1,inhibition,[1],8.27% (inactive)
O=C(NCc1ccccc1)c1ncn[nH]1,inhibition,[1],inactive
O=C(Nc1ccccc1Cl)C1CCCN(S(=O)(=O)c2ccc(-n3cnnn3)cc2)C1 (configuration not stated),inhibition,[1],0.96% (inactive)
Cn1cc(CN2CCC(C(=O)Nc3cccc(-c4cccc(F)c4)c3)CC2)cn1,inhibition,[1],5.64% (inactive)
COc1cccc(-c2ccc(NC(=O)C3CCCN(Cc4cnn(C)c4C)C3)cc2)c1 (configuration not stated),inhibition,[1],23.7% (inactive)
COc1cccc(-c2ccc(NC(=O)C3CCCN(Cc4cnc(C)s4)C3)cc2)c1 (configuration not stated),inhibition,[1],2.02% (inactive)
COc1cccc(-c2ccc(NC(=O)C3CCCN(Cc4cnn(C(C)C)c4)C3)cc2)c1 (configuration not stated),inhibition,[1],21.3% (inactive)
Cc1ncc(CN2CCCC(C(=O)Nc3ccc(-c4ccco4)cc3)C2)n1C (configuration not stated),inhibition,[1],5.05% (inactive)
Cc1ncc(CN2CCCC(C(=O)Nc3ccc(-c4cccc(F)c4)cc3)C2)cn1 (configuration not stated),inhibition,[1],5.3% (inactive)
COC(=O)C(O)(c1ccc(N(C)C(=O)c2ccc(Cl)c(Cl)c2)cc1)C(F)(F)F (configuration not stated),inhibition,[1],0.88% (inactive)
CCOC(=O)c1c(S(=O)(=O)N2c3ccccc3CC2C)c(C)n(C)c1C (configuration not stated),inhibition,[1],inactive
Cc1c(NC(=O)c2ccc(Br)s2)c(=O)n(-c2ccccc2)n1C,inhibition,[1],0.26% (inactive)
O=C(N[C@@H](Cc1ccccc1)C(=O)CCl)OCc1ccccc1,inhibition,[1],8.46% (inactive)
CC(=O)NC(CC(C)C)C(=O)NC(Cc1ccccc1)C(=O)CCl (stereo not drawn) (Ac-Leu-Phe-CH2Cl; configuration not given here),inhibition,[1],6.56% (inactive)
Cc1nc(-c2ccc(Cl)cc2)sc1C1(C)CC(c2cccc(F)c2)=NO1 (configuration not stated),inhibition,[1],2.59% (inactive)
C[C@]12CCC(O)CC1CCC1C2CC[C@]2(C)C(c3cc(C(F)(F)F)n[nH]3)CCC12 (some centres not stated),inhibition,[1],inactive
CN(C)CCNC(=O)c1ccccc1-c1cc2ccccc2c(=O)o1,inhibition,[1],0.53% (inactive)
COc1ccc(C(=O)Nc2cc3c(cc2OC)CCCC3)cc1Br,inhibition,[1],1.28% (inactive)
COc1cc2c(cc1NC(=O)c1cccc(F)c1)CCCC2,inhibition,[1],0.61% (inactive)
CCOc1ccc(NC(=O)CN(C)C(=O)CCc2nc3ccccc3c(=O)[nH]2)cc1OCC,inhibition,[1],inactive
CC1(C)Cc2cccc(OCC(=O)Nc3cccnc3)c2O1,inhibition,[1],7.7% (inactive)
CC1(C)Cc2cccc(OCC(=O)Nc3nccs3)c2O1,inhibition,[1],7.27% (inactive)
CCCC(=O)C1C(=O)CC(CC(C)SCC)CC1=O (configuration not stated),inhibition,[1],0.43% (inactive)
O=C1/C(=C/c2cccnc2)Oc2cc(OS(=O)(=O)c3ccc(F)cc3)ccc21,inhibition,[1],0.87% (inactive)
CCc1c(C(=O)NC2CCCCC2)[nH]c(C)c1C(C)=O,inhibition,[1],inactive
CC(=O)c1c(C)[nH]c(C(=O)NC2CCSc3ccccc32)c1C (configuration not stated),inhibition,[1],4.81% (inactive)
COc1ccc(N2C(=O)CC(N3CCN(c4ccc(Cl)cc4)CC3)C2=O)cc1 (configuration not stated),inhibition,[1],0.34% (inactive)
CCC(CC)c1nnc(NC(=O)Cc2c[nH]c3ccccc23)s1,inhibition,[1],3.52% (inactive)
O=C(Cc1coc2ccc3ccccc3c12)Nc1nccs1,inhibition,[1],2.66% (inactive)
CCc1nnc(NC(=O)Cc2c[nH]c3ccccc23)s1,inhibition,[1],0.4% (inactive)
Cc1cc2occ(CC(=O)Nc3nnc(C4CC4)s3)c2cc1C,inhibition,[1],0.7% (inactive)
CC(=O)c1cccc(N=Cc2c(O)c3ccccc3oc2=O)c1,inhibition,[1],8.95% (inactive)
Cc1[nH]c2ccccc2c1C(C[N+](=O)[O-])c1ccco1 (configuration not stated),inhibition,[1],1.43% (inactive)
COc1cc(S(=O)(=O)N2CCN(C)CC2)c(OC)cc1Cl,inhibition,[1],inactive
O=C(CNCCO)NC12CC3CC(CC(C3)C1)C2,inhibition,[1],2.6% (inactive)
COCCC(=O)NC12CC3CC(CC(C3)C1)C2,inhibition,[1],inactive
Oc1ccc(Cl)cc1N=Nc1ccccc1,inhibition,[1],inactive
Oc1ccc(N=Nc2n[nH]c(-c3ccc(Cl)cc3)n2)cc1,inhibition,[1],1.16% (inactive)
COc1ccccc1-c1n[nH]c(=S)o1,inhibition,[1],0.85% (inactive)
CC(=O)Nc1ccc(S(=O)(=O)N2CCCc3ccccc32)cc1,inhibition,[1],inactive
COC(=O)Nc1ccc(S(=O)(=O)N2CCCc3ccccc32)cc1,inhibition,[1],inactive
O=C(O)c1ccc(Sc2ccccn2)c([N+](=O)[O-])c1,inhibition,[1],0.39% (inactive)
N/C(CS(=O)(=O)c1ccccc1)=N\OC(=O)c1ccc(F)cc1,inhibition,[1],1.85% (inactive)
c1ccc(Oc2nc(NCc3ccco3)nc(NCc3ccco3)n2)cc1,inhibition,[1],4.2% (inactive)
Cc1ccc(S(=O)(=O)Nc2cccc3cccnc23)cc1,inhibition,[1],5.25% (inactive)
Cc1ccc(NS(=O)(=O)c2cccc3cccnc23)c(Cl)c1,inhibition,[1],1.97% (inactive)
O=S1(=O)N=C2CCCCCN2C(c2ccc(Cl)cc2)N1 (configuration not stated),inhibition,[1],0.81% (inactive)
CCCCN1C(Nc2ccccc2)=NC[C@@H]1C,inhibition,[1],0.29% (inactive)
COc1ccc(C(C(=O)NC2CCCC2)N(C(=O)c2ccco2)c2ccc(OC)c(OC)c2)cc1 (configuration not stated),inhibition,[1],0.66% (inactive)
CC(C)NC(=O)N(C)C[C@@H]1Oc2c(NS(=O)(=O)c3ccccc3)cccc2C(=O)N([C@@H](C)CO)C[C@@H]1C,inhibition,[1],0.31% (inactive)
O=c1nc(/C=C/c2ccc(O)c(O)c2)oc2ccccc12,inhibition,[1],1.28% (inactive)
COc1ccc(/C=C/c2nc3ccccc3c(=O)o2)cc1,inhibition,[1],3.84% (inactive)
O=C1NC(=O)c2cc(NC(=O)c3cccc4ccccc34)ccc21,inhibition,[1],2.09% (inactive)
CC12CCC(=O)CC1CCC1C2CCC2(C)C1CCC2(O)C(=O)CO (configuration not stated),inhibition,[1],10.6% (inactive)
C[C@]1(O)CCC2C3CC[C@@H]4CC(=O)CC[C@]4(C)C3CC[C@@]21C (some centres not stated),inhibition,[1],inactive
Cn1cc(CN2CCC(CO)CC2)c(-c2ccc(Oc3ccccc3)cc2)n1,inhibition,[1],0.54% (inactive)
Cn1cc(CN2CCC(O)CC2)c(-c2ccc(Oc3ccccc3)cc2)n1,inhibition,[1],1.33% (inactive)
COc1cccc(CN2CC(C(=O)NCCCn3ccnc3C)CCC2=O)c1 (configuration not stated),inhibition,[1],0.67% (inactive)
CC(C)c1nnc(SCC(=O)N2CCc3ccccc32)n1N,inhibition,[1],inactive
C/C(=N\NC(=O)c1c(C)nc2ccccn12)c1cccc([N+](=O)[O-])c1,inhibition,[1],0.31% (inactive)
COc1ccc(/C=C/C(=O)c2c(C)nc3ccccn23)cc1,inhibition,[1],5.86% (inactive)
Cc1ccc(S(=O)(=O)NNC(=O)c2sc(NS(=O)(=O)c3ccccc3)nc2C)cc1,inhibition,[1],2.55% (inactive)
COc1ccc(CNC(=O)C(C)Sc2nc3ccccc3c(=O)n2CCCN2CCOCC2)cc1 (configuration not stated),inhibition,[1],0.34% (inactive)
CC(=O)c1cccc(NC(=O)CSc2nc3ccccc3c(=O)n2CCCN2CCOCC2)c1,inhibition,[1],8.56% (inactive)
Cc1ccc2nnnc(-c3ccccc3)c2c1,inhibition,[1],0.17% (inactive)
c1ccc(-c2nnnc3ccccc23)cc1,inhibition,[1],0.46% (inactive)
COC(c1ccccc1)c1nc2ccccc2[nH]c1=O (configuration not stated),inhibition,[1],0.57% (inactive)
O=C(CCCSc1nc2ccccc2[nH]1)Nc1ccccc1,inhibition,[1],inactive
COc1cc(NC(=S)NC(=O)c2cc(C)cc(C)c2)ccc1NC(=O)c1cccs1,inhibition,[1],8.93% (inactive)
COc1cc(NC(=S)NC(=O)c2c(OC)cccc2OC)ccc1NC(=O)c1cccs1,inhibition,[1],3.81% (inactive)
Cc1ccc(Cl)cc1Nc1nc(N2CCOCC2)nc(N2CCOCC2)n1,inhibition,[1],inactive
CC(C)(C)c1ccc(C(=O)CC(=O)c2cc(Cl)ccc2O)cc1,inhibition,[1],1.44% (inactive)
Cc1ccc(O)c(C(=O)CC(=O)c2ccc(C(C)(C)C)cc2)c1,inhibition,[1],2.3% (inactive)
O=C(CC(=O)c1ccccc1O)c1cccc(F)c1,inhibition,[1],2.48% (inactive)
Cc1ccc(C(=O)CC(=O)c2cccc(F)c2)c(O)c1,inhibition,[1],1.73% (inactive)
CCN(CC)C(=O)Cn1cc(S(=O)(=O)CC(=O)N2CCOCC2)c2ccccc21,inhibition,[1],1.34% (inactive)
CCc1cccc(CC)c1-n1c(SCc2cc(=O)n3ccsc3n2)nnc1-c1cccnc1,inhibition,[1],inactive
CN(C(=O)COC(=O)/C=C/c1ccc(S(=O)(=O)N2CCc3ccccc32)cc1)C1CCS(=O)(=O)C1 (configuration not stated),inhibition,[1],0.84% (inactive)
